Experimental data published in the supplement of paper PMC6555819.

tested on: VDR:RXRa (NR concentration 270 nM, RXRa partner concentration 90 nM); experiment: PBM binding z-score (relative to random genomic background probes); higher = stronger binding; sequences stand for … in GC…GCGATTGACAGCGTAGAATGAAGG
Method: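 Protein-binding microarray (Agilent 4x180K custom design, double-stranded 60-nt probes: 5' GC cap, 34-nt variable region, 24-nt constant primer region; full probe sequence given). Purified or IVT nuclear receptor:RXRα heterodimers (3:1 NR:RXRα, mostly 270:90 nM) or homodimers were incubated for 1 h in PBS with 2% milk and no ligand, then detected with Alexa488 antibodies. Fluorescence from o1-orientation probes (~5 replicates averaged) was converted to z-scores against 500 random hg19 background probes. Variable regions are seed direct-repeat (DR0–DR5) sites, all their single-nucleotide variants and half-site ablations.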

Sequence | PBM binding z-score
TCATATAGGTAAGACAGGTGAAAGTCGGCATCTA | 0.987
CCAGACAGGTGAGAAGGTAACGCAGCCTCGATTA | -0.101
CCTAGCAGGCCAATCTGGGACACTCAAGGCTTGA | -0.61
CCTTACGGGTCACGGACAGGTTATAGCATTTGGA | 4.74
AGAATGAGGTTATACGTAGATCAGGGTAGAAAGT | 1.49
TGAATGATGTTAAAGATCAGGGAACGTGGCGTCG | -0.0975
CAGACTAGGTCAAGGTCAAAGTCGGTTTGTGCCA | 5.15
CGAACTAGGTCATTTACAGGACAGTGAATAGTAA | 2.14
TAGCCTAGGTTATTCAGGGGCCAGTATAGAAAGC | 0.101
CGAACTAGGTCATTGATAGGACAGTGAATAGTAA | 2.27
CCTACTGGGCCAAGGTCATTGAACAGTCAAAGCA | 3.39
TCTGGTAGATCAGCAGGTTAAGAAAGCTGGCCAA | 0.0223
ATATGTAGGTTTAGGGTCATTCAGGTTGGTTCGC | 5.54
AACACAGGGTCACTAGGCCAGAGTAGGTACGAAT | 3.96
ACTTACGGGTCAACGAGGTAATAGCACGCGTATA | 6.51
ACAGACAGGTGATGAACGTAACTCAGGCTATCAT | -0.0512
CCGATTGGGGCAAAGGTTACCATACTCAGTACGA | 1.6
AATACTGGGTCACTAGGCCAGAGTAGGTACGAAT | 1.47
TAGCCTAGGTCATTGGGCCCGTATAGTACGCATC | 2.74
TCGAGTAGGTTAGGGGCATTCGGAATGGCGTCGA | 0.55

Sequence | PBM binding z-score
ATCGAAAGGTCGACGGGGTGAGTATACACCGTTT | 5.62
GCTCGGAGGACACGGTCAGAGCTTTGTCCGTAGA | -0.792
TCTTGTAGATCCAGCAGGTTAAGAAAGCCTGAGT | 0.306
TATACAGGGTCAAAGGCCAGAGGACGAATGTCGA | 4.73
TAGAGTAGGTTAGTCGGGGCATTCAGCCAACATA | 2.52
CAGCCGAGGTCAGGGCCAGTATAGGAGGAACGTT | 3.64
ATCTCTAAGTAAGACTCAGTTCAGTGAAGAACGC | 0.712
CGTCAAAGTGCAACTAAGGTAACGTAAAGCACGC | 0.866
CCTATTAGTTGACCAGAAGGGCAACCGAAGCTCG | 0.596
TGTCAAAGTACAAAGGTAACGTAAGTATCCACAC | 0.725
CAGACAGGGTCAGCTAGGCCAGAGTAGGGACGGC | 3.81
TCTGCTAGGTCTGTTGGTCAGCTAACGAGCTGCC | -0.568
AATACAGGTTCACTAGGCCAGAGTAGGTACGAAT | 3.2
GCTCCTAGGTCAGGTTGGTCAGCTAACGGGTACG | 0.913
TCTAGTTGGTCACGGAGGTCAAACACGACGGGTA | 6.21
TCTTGTAGATCAAAGTTTAAGAAAGCCGAAGCCT | 0.555
ATATGTATGTTATCGGGTCATTCAGTTTGCGCAT | 4.9
ATCTCTAGGGAACCAAGTTCAGTGAATGCCGAAC | 2.1
TCATATAGGTAAGGGTGAAAGTCGAACGATATGA | 0.991
TCATATAGTTAAACAGGTGAAAGTCCGTAAGTTA | 1.21
